Results from PubChem BioAssay (NCI).
Compounds without any hit were thinned out: in the full panel of roughly 79,000, 15% have a hit. A number with no mark means an inactive call. Calls of active or inactive are those of the source. Cut-off read from the data, not from the text of the source: active = growth inhibition above about 70%; inactive = the rest.

Columns and labels:
[1] = NCI Yeast Anticancer Drug Screen. Data for the rad50 strain (AID 155);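 note: 0% = growth of vehicle-only cultures of the same strain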; conditions: S. cerevisiae rad50 strain growth inhibition, hits give high values
How it was run: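 Vehicle-treated cultures provide the reference for the growth inhibition reported for compound-exposed, repair-deficient yeast.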

[2] = NCI Yeast Anticancer Drug Screen. Data for the mec2-1 strain (AID 157); conditions: S. cerevisiae mec2-1 strain, hits give high values
How it was run: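 Mutant yeast (mec2-1) grown with compound; growth inhibition relative to vehicle control reported.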

[3] = NCI Yeast Anticancer Drug Screen. Data for the sgs1 mgt1 strain (AID 161);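 note: 0% = growth of cultures given vehicle only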; conditions: S. cerevisiae sgs1 mgt1 strain, hits give high values
How it was run: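 Growth of a repair-deficient yeast mutant was monitored after compound treatment and expressed as inhibition relative to vehicle-treated cultures.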

[4] = NCI Yeast Anticancer Drug Screen. Data for the cln2 rad14 strain (AID 165);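 note: 0% = growth equal to vehicle treated cultures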; conditions: S. cerevisiae cln2 rad14 strain, hits give high values
How it was run: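 Readout is yeast growth inhibition versus vehicle-treated controls, using a strain with cln2 and rad14 alterations exposed to compound.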

[5] = NCI Yeast Anticancer Drug Screen. Data for the bub3 strain (AID 167); conditions: S. cerevisiae bub3 mutant strain, hits give high values
How it was run: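 Mutant yeast screening strain plus compound; vehicle-treated cultures serve as the 0% inhibition reference.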

[6] = NCI Yeast Anticancer Drug Screen. Data for the mlh1 rad18 strain (AID 175); conditions: S. cerevisiae mlh1 rad18 strain growth inhibition, hits give high values
How it was run: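 Genetically defined yeast (DNA repair-deficient) exposed to compounds; growth inhibition determined relative to vehicle.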

[7] = at 5.0 µM (retest, dose inferred, filed as 0.5)
[8] = at 50.0 µM (retest, dose inferred, filed as 5.0)

Structure (SMILES) | growth inhibition [1, 7] | growth inhibition [1, 8] | growth inhibition ([1]; at 50.0 µM) | growth inhibition [2, 7] | growth inhibition [2, 8] | growth inhibition ([2]; at 50.0 µM) | growth inhibition [3, 7] | growth inhibition [3, 8] | growth inhibition ([3]; at 50.0 µM) | growth inhibition [4, 7] | growth inhibition [4, 8] | growth inhibition ([4]; at 50.0 µM) | growth inhibition [5, 7] | growth inhibition [5, 8] | growth inhibition ([5]; at 50.0 µM) | growth inhibition [6, 7] | growth inhibition [6, 8] | growth inhibition ([6]; at 50.0 µM)
CN1CCN(CCCN)CC1 | -8% | 8% | 3.7% | -3% | -25% | 25.1% | -4% | -3% | -29.9% | 4% | -4% | 29.9% | 17% | -14% | -18% | -2% | 5% | 11.1%
COC(=O)C1(Cc2ccc(C)cc2)Cc2c(C)cccc2C1=O (stereo not given) | -2% | 47% | 70.3% (active) | -2% | 35% | 39.9% | 13% | 45% | 75.8% (active) | 6% | 32% | 55.9% | 17% | 71% (active) | 75.2% (active) | -1% | 54% | 54.4%
C=CCOC(=O)CC(O)C(=O)OCC=C (stereo not given) | -5% | 7% | 0.95% | 4% | -2% | -12.7% | -1% | 3% | -29.6% | 1% | -9% | 13.8% | 0% | -8% | 7.85% | -5% | 13% | -2.45%
COC(=O)CCC(=O)NCCc1ccc2c([nH]c3ccccc32)c1C | 12% | 5% | 55.6% | 5% | -1% | 59.7% | 4% | 11% | 71.2% (active) | 5% | -7% | 93% (active) | 5% | 4% | 63.5% | 3% | -2% | 91% (active)
S=C1NC2=C(CSC/C2=C\c2cccc(Br)c2)C(c2cccc(Br)c2)N1 (stereo not given) | 9% | 98% (active) | 92.7% (active) | 1% | 98% (active) | 94.3% (active) | -1% | 98% (active) | 95.7% (active) | -8% | 96% (active) | 90% (active) | -15% | 98% (active) | 93.8% (active) | 5% | 98% (active) | 93.8% (active)
COC(=O)c1cc(/C=C/c2ccccc2)on1 | -3% | 3% | -3.75% | 5% | 1% | 0.55% | 2% | 8% | 10.5% | -4% | -14% | 82.2% (active) | 6% | 14% | 2.75% | -3% | 2% | -9.55%
CCCCCCCCCCCCCC(=O)NO | 97% (active) | 97% (active) | 89.2% (active) | 99% (active) | 98% (active) | 91.3% (active) | 99% (active) | 98% (active) | 92.8% (active) | 89% (active) | 96% (active) | 88.2% (active) | 99% (active) | 98% (active) | 90.2% (active) | 99% (active) | 97% (active) | 89.1% (active)
COc1ccc2c(Cc3ccc(Cl)cc3)cncc2c1O | 5% | 91% (active) | 98.1% (active) | 14% | 97% (active) | 99.2% (active) | 15% | 96% (active) | 97.2% (active) | 2% | 87% (active) | 99% (active) | 10% | 93% (active) | 99% (active) | 21% | 96% (active) | 99.1% (active)
O=C(CNc1cccc([N+](=O)[O-])c1)Nn1c(-c2ccccc2)nc2ccccc2c1=O | 2% | 30% | 55.5% | -3% | 17% | 18.4% | 3% | 21% | 62.7% | 12% | 35% | 38.6% | -18% | 9% | 54.6% | 7% | 41% | 76.7% (active)
O=C1C(Br)=C(C2CCCCC2)C(=O)c2ccccc21 | 54% | 99% (active) | 101% (active) | 59% | 100% (active) | 99.7% (active) | 78% (active) | 99% (active) | 99.6% (active) | 20% | 99% (active) | 100% (active) | 24% | 100% (active) | 99.5% (active) | 83% (active) | 99% (active) | 99.2% (active)
CS(=O)c1cc(=O)c2ccccc2s1 (stereo not given) | 6% | 85% (active) | 98.2% (active) | -4% | 73% (active) | 98.9% (active) | 19% | 67% | 99.3% (active) | 10% | 60% | 84.4% (active) | 0% | 95% (active) | 96.2% (active) | 14% | 88% (active) | 99% (active)
FC(F)(F)c1cc(NC(=S)SC2CCCCC2)ccc1Cl | 12% | 97% (active) | 41% | 4% | 99% (active) | 79.2% (active) | 4% | 98% (active) | 88% (active) | -16% | 97% (active) | 88.8% (active) | 12% | 98% (active) | 85.9% (active) | 16% | 97% (active) | 90% (active)
NC(CCl)=NCC1C2CC3CC(C2)CC1C3 (stereo not given) | 14% | 99% (active) | 87.9% (active) | 11% | 99% (active) | 90.2% (active) | 11% | 99% (active) | 90.8% (active) | -3% | 99% (active) | 84.5% (active) | 10% | 98% (active) | 89.2% (active) | 19% | 99% (active) | 89.9% (active)
CN(NC(=O)CC(=O)NN(C)C(=S)c1ccccc1)C(=S)c1ccccc1 | 76% (active) | 84% (active) | 68.5% | 81% (active) | 87% (active) | 80% (active) | 96% (active) | 87% (active) | 91.7% (active) | 60% | 69% | 73.8% (active) | 54% | 73% (active) | 76% (active) | 78% (active) | 76% (active) | 84.2% (active)
C=C1CC(Cn2cc(C)c(=O)[nH]c2=O)(c2ccc(Cl)cc2)OC1=O (stereo not given) | -7% | 82% (active) | 69.8% | -11% | 94% (active) | 73.1% (active) | -27% | 85% (active) | 74.2% (active) | 13% | 43% | 65% | 8% | 89% (active) | 78.3% (active) | 7% | 91% (active) | 85.3% (active)
c1ccc([CH2][Sn]([CH2]c2ccccc2)([S]c2cccc3cccnc23)[S]c2cccc3cccnc23)cc1 | 67% | 24% | 94.2% (active) | 61% | 18% | 92.5% (active) | 65% | 59% | 89.6% (active) | 17% | -5% | 84.5% (active) | 61% | 30% | 93% (active) | 46% | 16% | 93.5% (active)
Cc1c(N)nc(C(CC(N)=O)NCC(N)C(N)=O)nc1C(=O)NC(C(=O)NC(C)C(O)C(C)C(=O)NC(C(=O)NCCc1nc(-c2nc(C(=O)NCCCNCCCc3ccccn3)cs2)cs1)C(C)O)C(OC1OC(CO)C(O)C(O)C1OC1OC(CO)C(O)C(OC(N)=O)C1O)c1cnc[nH]1 (stereo not given) | 98% (active) | 99% (active) | 92.6% (active) | 97% (active) | 99% (active) | 93.4% (active) | 98% (active) | 99% (active) | 93.7% (active) | 90% (active) | 98% (active) | 90.3% (active) | 97% (active) | 98% (active) | 93.3% (active) | 98% (active) | 99% (active) | 92% (active)
c1ccc2c(c1)ccc1c[n+]3c4ccccc4ccc3n12 | 62% | 94% (active) | 73.6% (active) | 28% | 88% (active) | 85.5% (active) | 34% | 82% (active) | 68% | 57% | 91% (active) | 87% (active) | 55% | 93% (active) | 73.4% (active) | 56% | 91% (active) | 83.2% (active)
O=C(O)/C(=C\c1cc(I)c(O)c(I)c1)c1ccc(I)cc1 | 3% | 39% | 88.3% (active) | 42% | 70% (active) | 80.6% (active) | 34% | 75% (active) | 91.8% (active) | 19% | 70% (active) | 82.7% (active) | 3% | 59% | 48% | 37% | 76% (active) | 80.8% (active)
Cc1ccc(C(C)C)c(O)c1N/N=C/c1cc(Cl)ccc1O | 2% | 55% | 73% (active) | 3% | 25% | -0.3% | 1% | 82% (active) | 41.9% | 2% | 26% | -4.05% | 1% | 48% | 58.1% | 2% | 83% (active) | 36.8%
